# Reference: the OligoGym collection
# Experiments:
# Assay in all cases: pooled miR-30 sensor sort-seq; sequence = guide strand
# Details in all cases: shRNA
# MALL = biological target: MALL
# MAMSTR = biological target: MAMSTR
# MAGOH = biological target: MAGOH
# MAN1C1 = biological target: MAN1C1
# MCM6 = biological target: MCM6
# MEPCE = biological target: MEPCE
# MMADHC = biological target: MMADHC
# MOBKL1B = biological target: MOBKL1B
# MOGAT1 = biological target: MOGAT1
# MOCS3 = biological target: MOCS3
# MON2 = biological target: MON2
# MPG = biological target: MPG
# MRC1L1 = biological target: MRC1L1
# MRPL14 = biological target: MRPL14
# MRO = biological target: MRO
# MRFAP1 = biological target: MRFAP1
# MTX3 = biological target: MTX3
# MYL4 = biological target: MYL4
# MYH14 = biological target: MYH14
# MYCBPAP = biological target: MYCBPAP
# MYCL1 = biological target: MYCL1
sequence,measurement,setting,value
TAATGTAGTAAATTCTTGGGTC,sensor-assay potency score (higher = more potent),MALL,0.801
TTAATGTAGTAAATTCTTGGGT,sensor-assay potency score (higher = more potent),MALL,-0.194
TGAAGTTCCAACTTGTGTGGGG,sensor-assay potency score (higher = more potent),MAMSTR,0.878
TTAACTTCCCGTCCGGTCGAAA,sensor-assay potency score (higher = more potent),MAGOH,-1.06
TCCAATAAGACTGAAGACCAAA,sensor-assay potency score (higher = more potent),MAGOH,-1.96
TCAAACTCCAGGAACTCGTGGC,sensor-assay potency score (higher = more potent),MAGOH,0.562
TTCCTGCAGCTCCTCCTCCAGA,sensor-assay potency score (higher = more potent),MAMSTR,-1.58
TTGAGAACAGTCTCAAATCCTG,sensor-assay potency score (higher = more potent),MAN1C1,-0.222
TTGATTTATTCAGTAACCGGAA,sensor-assay potency score (higher = more potent),MCM6,-0.345
TTGTGGAACAGGTACACAGGAC,sensor-assay potency score (higher = more potent),MEPCE,-0.946
TTCGAGAGCATATATCTGGAGG,sensor-assay potency score (higher = more potent),MMADHC,-0.923
TTCTTCACTCCAAACAGTCATA,sensor-assay potency score (higher = more potent),MMADHC,-1.24
AATATTAGTACCATCTGCCCAG,sensor-assay potency score (higher = more potent),MOBKL1B,0.0511
AAGAGTTTCATCATCAAGCTGA,sensor-assay potency score (higher = more potent),MOBKL1B,0.471
TATAGGTCTGATGTAACTCCTC,sensor-assay potency score (higher = more potent),MOGAT1,-0.267
TTAGAAAGCATTTTGACTGGGG,sensor-assay potency score (higher = more potent),MOCS3,0.772
TAGGACACACTTTTCTTGGAAA,sensor-assay potency score (higher = more potent),MOGAT1,-0.902
TTTTGGTGCAGAACATTTGATT,sensor-assay potency score (higher = more potent),MOBKL1B,-0.935
TTTTAATATTAGTACCATCTGC,sensor-assay potency score (higher = more potent),MOBKL1B,-0.715
TTAAAGGGTCTAACTCTTGAGC,sensor-assay potency score (higher = more potent),MOCS3,-0.607
AACAAGTGTATCTTTGAGGTAT,sensor-assay potency score (higher = more potent),MOCS3,0.286
ATGAATTGGAAAATAGTCCTTA,sensor-assay potency score (higher = more potent),MOGAT1,0.9
TTTCTGTGAGTCATTTCCCAGT,sensor-assay potency score (higher = more potent),MOCS3,-0.966
TATGTGATAACAACAAGAGTGG,sensor-assay potency score (higher = more potent),MOBKL1B,-0.235
TAATTCTTGAAGAGGTGCCAGC,sensor-assay potency score (higher = more potent),MOBKL1B,-0.967
TATTATGGCAATCCACATCTTT,sensor-assay potency score (higher = more potent),MOCS3,-0.453
TTGAATGTTTTAGAAGAGCGGC,sensor-assay potency score (higher = more potent),MOBKL1B,-0.634
TTTAACAAATCCTTTCCGCTGG,sensor-assay potency score (higher = more potent),MOGAT1,-0.0523
TTGTACTGAAAAACTCCCCTGG,sensor-assay potency score (higher = more potent),MOGAT1,0.595
TTTGCAAATCACATAAATGGGG,sensor-assay potency score (higher = more potent),MOCS3,-0.854
TAACTCCTCAATCTGCTCCTGG,sensor-assay potency score (higher = more potent),MOGAT1,-0.332
TAGTCGGTGACAGAAACACGCT,sensor-assay potency score (higher = more potent),MOCS3,-0.908
TTCTTCAAGACTATTCTCCATT,sensor-assay potency score (higher = more potent),MON2,-0.51
TTAATTCTTGAAGAGGTGCCAG,sensor-assay potency score (higher = more potent),MOBKL1B,-0.419
TAGTCGAAAACAAAGAACGATT,sensor-assay potency score (higher = more potent),MON2,-1.16
AAAAACAACAGTAACAACTTGT,sensor-assay potency score (higher = more potent),MON2,0.77
TCAAAGAGCAACAAGCTGCCAC,sensor-assay potency score (higher = more potent),MOCS3,-0.221
TTACCATGTAGGACACACTTTT,sensor-assay potency score (higher = more potent),MOGAT1,-0.495
TTCATCATCAAGCTGATCTTGA,sensor-assay potency score (higher = more potent),MOBKL1B,0.57
TTTCTTGGAAACTGAAACCAGC,sensor-assay potency score (higher = more potent),MOGAT1,-0.444
TTCTAATCCATGATCCTTCAGG,sensor-assay potency score (higher = more potent),MOGAT1,-0.32
TAGTGTTGAAGATCCTTGCTAC,sensor-assay potency score (higher = more potent),MON2,0.514
TTGGTCACTGTCTCCGCTGGGG,sensor-assay potency score (higher = more potent),MOCS3,-0.474
TTGAATAGAGAGATTATCTGGA,sensor-assay potency score (higher = more potent),MON2,0.727
TTGATCCAGCTGGATCTCCTGC,sensor-assay potency score (higher = more potent),MOGAT1,-0.998
TATAGTTGTGACTTGGATCCAA,sensor-assay potency score (higher = more potent),MOGAT1,0.757
TTGCAAATCACATAAATGGGGA,sensor-assay potency score (higher = more potent),MOCS3,-0.379
TAGCGCAGAATCTCATCTCGGG,sensor-assay potency score (higher = more potent),MOCS3,-0.0421
TAAAAGAATAAAACCAATCTGA,sensor-assay potency score (higher = more potent),MOBKL1B,-0.367
TAAACTAATATTGAGTTCTTGG,sensor-assay potency score (higher = more potent),MON2,-0.234
TTCTGAACAGTTCTAATCCATG,sensor-assay potency score (higher = more potent),MOGAT1,-1.47
TTTAATATTAGTACCATCTGCC,sensor-assay potency score (higher = more potent),MOBKL1B,0.311
TTGAGCTGCTGATAAGGACTGG,sensor-assay potency score (higher = more potent),MOCS3,-0.00969
TTGGACATCTCCTTTAACGGGT,sensor-assay potency score (higher = more potent),MON2,-0.305
TAGCTGGTCGCTGCTTCTTTTG,sensor-assay potency score (higher = more potent),MPG,-2.15
TACAGCTTGAAACACAAGCTTG,sensor-assay potency score (higher = more potent),MRC1L1,-1.09
TTCTGAATTGACATCATTCAGC,sensor-assay potency score (higher = more potent),MRC1L1,-0.303
TTTCTCATCTCTGTGAATCTTG,sensor-assay potency score (higher = more potent),MRC1L1,0.274
TCATCTTCTGAATCGCACTCAG,sensor-assay potency score (higher = more potent),MRPL14,-0.0883
TATACTTTCTCACCTTGTCAGG,sensor-assay potency score (higher = more potent),MRO,-0.957
TTGATCTTCTTCACTCTGGAAG,sensor-assay potency score (higher = more potent),MRO,-0.557
TTGCTCATGAATCTCTGTGATG,sensor-assay potency score (higher = more potent),MRC1L1,-0.904
TTGATCTGGATGAGCATATTGT,sensor-assay potency score (higher = more potent),MRFAP1,-0.361
TTGTCCACCACTCGTACCCGCG,sensor-assay potency score (higher = more potent),MRPL14,-1.02
TTATAGATTAAAAATTGCCTGG,sensor-assay potency score (higher = more potent),MRC1L1,-0.0737
TAGTGTTCCTTTGATCTTCTTC,sensor-assay potency score (higher = more potent),MRO,0.466
TCTGGATGAGCATATTGTCCAT,sensor-assay potency score (higher = more potent),MRFAP1,-0.959
TTTGCAAGCCTTGGCAACCTGG,sensor-assay potency score (higher = more potent),MRO,-1.05
TTGTTTTGCAAGCCTTGGCAAC,sensor-assay potency score (higher = more potent),MRO,-1.43
TCCTCGGCCTTCTCGCACCTCT,sensor-assay potency score (higher = more potent),MRFAP1,-1.7
TAACAACACAGTCAGCATCTTC,sensor-assay potency score (higher = more potent),MRC1L1,-0.367
TTGTTTTCAAACTTGAACGGGA,sensor-assay potency score (higher = more potent),MRC1L1,0.456
ATACAGTCCATACACCAGCAGG,sensor-assay potency score (higher = more potent),MRO,-1.19
TGAATCGCACTCAGACTCCCAG,sensor-assay potency score (higher = more potent),MRPL14,-0.455
TATCATTGATGTCCTTTTCTGC,sensor-assay potency score (higher = more potent),MRO,-0.559
TTGACCAGAATCCATTGGCTGG,sensor-assay potency score (higher = more potent),MRFAP1,-0.987
TATAGTAACAGTGACCATGGAA,sensor-assay potency score (higher = more potent),MRC1L1,0.0156
ATGAGCATATTGTCCATCTCCC,sensor-assay potency score (higher = more potent),MRFAP1,-0.693
TTGGGTTCGGGAGTCGTCGTGG,sensor-assay potency score (higher = more potent),MRC1L1,0.34
TTTGATCTGGATGAGCATATTG,sensor-assay potency score (higher = more potent),MRFAP1,-1.65
TTTCTGAACAATCCTATCCAAA,sensor-assay potency score (higher = more potent),MRC1L1,-1.03
TCATCATCTAATAAAGTCCTGG,sensor-assay potency score (higher = more potent),MRO,-0.176
TATCCGCCGGACCAGCTCCACC,sensor-assay potency score (higher = more potent),MRFAP1,-1.87
TTGATGGCCAGTAGTATCTGGT,sensor-assay potency score (higher = more potent),MRPL14,-0.918
TTTCTTATACTTTCTCACCTTG,sensor-assay potency score (higher = more potent),MRO,-0.188
AAGAACTGCAGGATCTCTGGAT,sensor-assay potency score (higher = more potent),MRO,0.374
TTGTTGGAGTCGAATCTGGGGG,sensor-assay potency score (higher = more potent),MRPL14,-0.711
TTCGCAATCTCCTTGGCCTTCT,sensor-assay potency score (higher = more potent),MRFAP1,-0.202
TTAATTCGTGTCCCCACAGGGT,sensor-assay potency score (higher = more potent),MRPL14,-1.22
AGCACCTCCACTTCCTCCGGTT,sensor-assay potency score (higher = more potent),MRFAP1,-1.22
CTGGATGAGCATATTGTCCATC,sensor-assay potency score (higher = more potent),MRFAP1,-2.34
TTCTCCTCGGCCTTCTCGCACC,sensor-assay potency score (higher = more potent),MRFAP1,-1.46
TTTTCTTATACTTTCTCACCTT,sensor-assay potency score (higher = more potent),MRO,0.132
TCTCCTTGGCCTTCTCCTCGGC,sensor-assay potency score (higher = more potent),MRFAP1,-0.368
TAGAGAGTGATAGCAACCCAGT,sensor-assay potency score (higher = more potent),MRC1L1,-0.877
TTTGATCTTCTTCACTCTGGAA,sensor-assay potency score (higher = more potent),MRO,-0.504
TAAAGCTACACAATCATTCCGT,sensor-assay potency score (higher = more potent),MRC1L1,0.804
TTTTGGTTTAGAGTCTTCCTTA,sensor-assay potency score (higher = more potent),MTX3,0.00174
TAGGTGATCTTCATCTCTCCAG,sensor-assay potency score (higher = more potent),MYL4,-0.392
TAGAGCTGTCCCACTGTCCGGA,sensor-assay potency score (higher = more potent),MYH14,0.0775
TTTCCGTCTTCCCAGCTCCAGA,sensor-assay potency score (higher = more potent),MYH14,-1.5
TTCCTCTGCCTCCTCGTCGGAT,sensor-assay potency score (higher = more potent),MYH14,-1.06
TGCAATTCTCTTAAAATCCTGG,sensor-assay potency score (higher = more potent),MYCBPAP,-0.695
TCTTTGAACTCTTCAATCTGGT,sensor-assay potency score (higher = more potent),MYL4,-0.00801
TTAGGATCACTACTTTGGGGGC,sensor-assay potency score (higher = more potent),MYCL1,-0.971
ATCTTCATCTCTCCAGTCGGGG,sensor-assay potency score (higher = more potent),MYL4,-0.885
TTCACCTTGGTAAACAGCCGCC,sensor-assay potency score (higher = more potent),MYH14,-0.755
TTGGTGTTTTCCGTCTTCCCAG,sensor-assay potency score (higher = more potent),MYH14,-1.05
TCTATCTTTACACTCTTGGGGT,sensor-assay potency score (higher = more potent),MYL4,0.0138
ATAGTCGTAGAAATAGTGCTGG,sensor-assay potency score (higher = more potent),MYCL1,0.222
TAGTCGTAGAAATAGTGCTGGT,sensor-assay potency score (higher = more potent),MYCL1,-0.671
TCAATTTCTTCATTCTCCGAGT,sensor-assay potency score (higher = more potent),MYCL1,0.102
TATCTTTACACTCTTGGGGTCA,sensor-assay potency score (higher = more potent),MYL4,-0.527
TTGTAGGACATTGCTAACAGGT,sensor-assay potency score (higher = more potent),MYCBPAP,-0.808
TCTTTTCTGCAACTGCTGCTGC,sensor-assay potency score (higher = more potent),MYCL1,0.0557
TTCTTCCAGATGTCCTCGCTGG,sensor-assay potency score (higher = more potent),MYCL1,-0.137
TAGTGGAGAACACTGAAGTCGG,sensor-assay potency score (higher = more potent),MYH14,-0.73
TCTTCATCTCTCCAGTCGGGGT,sensor-assay potency score (higher = more potent),MYL4,-1.55
TAGATCAGAAACAGACTCCGAT,sensor-assay potency score (higher = more potent),MYCBPAP,0.675
AATTCTTTTCTGCAACTGCTGC,sensor-assay potency score (higher = more potent),MYCL1,-0.74
